Laboratory results from PubChem BioAssay (EPA / NIEHS).
Activity calls are given as the source filed them. The calls were made as follows: active = hit-call score of the fitted dose curve at least 0.9, where 1 is the maximum; inactive = score below 0.9.

Experiments:
[1] = ATG_E_Box_CIS: Attagene CIS-FACTORIAL HepG2 Assay for human Enhancer Box (E-box) (AID 2282936); conditions: HepG2 E-box cis-reporter transcription, actives raise or lower the signal
Summary of the method: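 Endogenous transcription factor activity was sensed in human HepG2 liver cells through transfected cis-promoter reporter units. After 24 h of dosing, total RNA was reverse-transcribed and reporter cDNA resolved by capillary electrophoresis.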

[2] = ATG_M_61_CIS: Attagene CIS-FACTORIAL HepG2 Assay for M61 Transcription Factor (Internal Marker) (AID 2282937); conditions: HepG2 Attagene CIS-FACTORIAL M61 internal marker reporter; actives raise or lower the signal
Summary of the method: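 Using transiently transfected HepG2 liver cells, reporter transcript levels were assessed 24 h post-dosing by RT-PCR and capillary electrophoresis. Changes in either direction were fitted relative to DMSO controls.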

[3] = ATG_EGR_CIS: Attagene CIS-FACTORIAL HepG2 Assay for human Early Growth Response 1 (EGR1) (AID 2282938); conditions: HepG2 Attagene CIS-FACTORIAL EGR reporter mRNA; actives raise or lower the signal
Summary of the method: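 Fluorescent capillary-electrophoresis signal of reporter cDNA fragments serves as read-out. HepG2 cells bear transiently transfected cis-promoter reporter units and are exposed 24 h; gain- or loss-of-signal is fitted against DMSO.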

[4] = ATG_M_19_CIS: Attagene CIS-FACTORIAL HepG2 Assay for M19 Transcription Factor (Internal Marker) (AID 2282939); conditions: HepG2 Attagene CIS-FACTORIAL M19 internal marker reporter; actives raise or lower the signal
Summary of the method: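 HepG2 cells transiently transfected with cis-regulated multiple reporter transcription units were dosed for 24 h; reporter mRNA was quantified by RT-PCR, 6-FAM primer-extension labelling, HpaI digestion and capillary electrophoresis, with bidirectional fitting against DMSO baseline.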

[5] = ATG_Ets_CIS: Attagene CIS-FACTORIAL HepG2 Assay for human Erythroblast Transformation Specific (ETS) (AID 2282941); conditions: HepG2 ETS cis-reporter transcription, actives raise or lower the signal
Summary of the method: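 Bidirectional fit versus DMSO of reporter mRNA signal, detected by RT-PCR and capillary electrophoresis in HepG2 cells transiently transfected with cis-element reporters and dosed 24 h.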

[6] = biological target: Hepatocyte nuclear factor 3-beta (Homo sapiens) (UniProt Q9Y261); assay: ATG_FoxA2_CIS: Attagene CIS-FACTORIAL HepG2 Assay for human Forkhead box A2 (FOXA2) (AID 2282942); conditions: HepG2 cis-reporter transcription factor activity, 24 h; actives raise or lower the signal
Hepatocyte nuclear factor 3-beta (Homo sapiens), sequence (Q9Y261 whole entry, looked up, the tested form may be a part): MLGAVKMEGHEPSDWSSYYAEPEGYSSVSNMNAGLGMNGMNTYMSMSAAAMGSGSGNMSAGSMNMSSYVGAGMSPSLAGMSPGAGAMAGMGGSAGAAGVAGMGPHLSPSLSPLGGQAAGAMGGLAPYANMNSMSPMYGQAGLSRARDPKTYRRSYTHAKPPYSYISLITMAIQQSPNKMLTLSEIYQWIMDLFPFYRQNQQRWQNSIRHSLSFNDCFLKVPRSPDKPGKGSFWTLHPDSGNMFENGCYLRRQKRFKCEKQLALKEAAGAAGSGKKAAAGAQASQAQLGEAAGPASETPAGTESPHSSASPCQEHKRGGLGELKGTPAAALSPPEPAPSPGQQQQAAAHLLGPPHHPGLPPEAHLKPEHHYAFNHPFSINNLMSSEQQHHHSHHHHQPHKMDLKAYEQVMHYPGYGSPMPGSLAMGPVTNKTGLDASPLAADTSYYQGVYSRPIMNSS
Summary of the method: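 Fluorescence signal of reporter cDNA fragments, separated by capillary electrophoresis, reflects endogenous transcription factor activity in transfected HepG2 after 24 h. Both increases and decreases fitted against DMSO.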

[7] = ATG_FoxO_CIS: Attagene CIS-FACTORIAL HepG2 Assay for human Forkhead box O (FoxO) (AID 2282943); conditions: HepG2 Attagene cis-reporter, FoxO element, mRNA; actives raise or lower the signal
Summary of the method: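 Values reflect reporter mRNA induction or loss in HepG2 cells 24 h post-dosing, fitted bidirectionally with DMSO as negative control and baseline. Detection used RT-PCR and fluorescence capillary electrophoresis.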

[8] = ATG_GATA_CIS: Attagene CIS-FACTORIAL HepG2 Assay for human GATA Binding Protein (AID 2282944); conditions: HepG2 GATA cis-element reporter, Attagene multiplex mRNA; actives raise or lower the signal
Summary of the method: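 HepG2 cells transiently transfected with multiplexed cis-element reporter units reflecting endogenous transcription factor activity; reporter mRNA measured after 24 h dosing by RT-PCR, 6-FAM labeling, HpaI digestion and capillary electrophoresis. Bidirectional fitting versus DMSO baseline.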

[9] = ATG_GLI_CIS: Attagene CIS-FACTORIAL HepG2 Assay for human Zinc Finger Protein GLI1 (AID 2282945); conditions: HepG2, Attagene cis-factorial reporter mRNA, GLI element; actives raise or lower the signal
Summary of the method: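 HepG2 cells transiently transfected with cis-promoter multiplexed reporter units report endogenous transcription factor activity. After 24 h chemical exposure, reporter mRNA was quantified by RT-PCR, 6-FAM labelling, HpaI digestion and capillary electrophoresis, with bidirectional fitting against DMSO.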

[10] = biological target: Bile acid receptor (Homo sapiens) (UniProt Q96RI1); assay: ATG_IR1_CIS: Attagene CIS-FACTORIAL HepG2 Assay for human Nuclear Receptor Subfamily 1 Group H Member 4 (NR1H4), IR1 submotif (AID 2282946); conditions: IR1 reporter transcription, actives raise or lower the signal
Bile acid receptor (Homo sapiens), sequence (Q96RI1 whole entry, looked up): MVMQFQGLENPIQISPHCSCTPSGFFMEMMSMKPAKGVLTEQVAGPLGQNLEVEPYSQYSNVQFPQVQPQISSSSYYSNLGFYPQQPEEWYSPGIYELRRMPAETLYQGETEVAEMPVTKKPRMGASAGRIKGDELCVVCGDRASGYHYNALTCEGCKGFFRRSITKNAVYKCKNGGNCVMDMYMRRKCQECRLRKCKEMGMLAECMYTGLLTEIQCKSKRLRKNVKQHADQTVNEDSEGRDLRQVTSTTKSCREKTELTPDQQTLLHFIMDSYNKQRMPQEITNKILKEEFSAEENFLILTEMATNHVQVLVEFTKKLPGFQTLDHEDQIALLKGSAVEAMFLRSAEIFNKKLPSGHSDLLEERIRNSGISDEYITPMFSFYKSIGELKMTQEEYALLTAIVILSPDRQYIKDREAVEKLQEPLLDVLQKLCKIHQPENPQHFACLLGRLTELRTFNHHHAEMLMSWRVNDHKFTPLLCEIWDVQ
Summary of the method: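 Readout: reporter transcript levels by RT-PCR with fluorescent capillary electrophoresis, from HepG2 cells transiently transfected with multiplexed cis-regulated reporters and dosed 24 h. Gain- or loss-of-signal fitted versus DMSO negative control.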

[11] = ATG_GRE_CIS: Attagene CIS-FACTORIAL HepG2 Assay for human Glucocorticoid Response Elements (GRE) (AID 2282947); conditions: HepG2 GRE cis-reporter, Attagene multiplex mRNA; actives raise or lower the signal
Summary of the method: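 Cells (HepG2) bearing transfected cis-promoter reporter transcription units were treated with chemical for 24 hours. Reporter mRNA was measured via RT-PCR with capillary electrophoresis, and activity was fitted in both directions relative to DMSO.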

[12] = ATG_ISRE_CIS: Attagene CIS-FACTORIAL HepG2 Assay for human Interferon Regulatory Factor 1 (IRF1) binding to an Interferon-Stimulated Response Element (ISRE) (AID 2282948); conditions: HepG2 ISRE cis-reporter (Attagene), mRNA transcription readout; actives raise or lower the signal
Summary of the method: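 Uses HepG2 liver cells transfected with cis-regulated reporters and measures mRNA 24 h post-dosing through RT-PCR, primer-extension labelling and capillary electrophoresis, with DMSO as negative control.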

[13] = ATG_M_32_CIS: Attagene CIS-FACTORIAL HepG2 Assay for M32 Transcription Factor (Internal Marker) (AID 2282949); conditions: HepG2 Attagene cis-factorial M32 reporter, mRNA; actives raise or lower the signal;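 also: background control marker of the multiplexed CIS panel rather than a real target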
Summary of the method: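 HepG2 transfectants (cis-regulated reporter transcription units) dosed 24 h. Reporter mRNA by RT-PCR plus CE, analysed as gain or loss relative to DMSO.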

[14] = ATG_M_06_CIS: Attagene CIS-FACTORIAL HepG2 Assay for M06 Transcription Factor (Internal Marker) (AID 2282950); conditions: HepG2 Attagene CIS-FACTORIAL M06 internal marker reporter; actives raise or lower the signal
Summary of the method: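 HepG2 cells transiently transfected with cis-regulated multiple reporter transcription units were exposed to chemical for 24 h; reporter mRNA was quantified by RT-PCR, 6-FAM primer labelling, HpaI digestion and capillary electrophoresis, fitted bidirectionally against DMSO.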

[15] = biological target: Hypoxia-inducible factor 1-alpha (Homo sapiens) (UniProt Q16665); assay: ATG_HIF1a_CIS: Attagene CIS-FACTORIAL HepG2 Assay for human Hypoxia Inducible Factor 1 (HIF1A) (AID 2282951); conditions: HepG2 Attagene cis-factorial HIF1a reporter transcription; actives raise or lower the signal
Hypoxia-inducible factor 1-alpha (Homo sapiens), sequence (Q16665 whole entry, looked up): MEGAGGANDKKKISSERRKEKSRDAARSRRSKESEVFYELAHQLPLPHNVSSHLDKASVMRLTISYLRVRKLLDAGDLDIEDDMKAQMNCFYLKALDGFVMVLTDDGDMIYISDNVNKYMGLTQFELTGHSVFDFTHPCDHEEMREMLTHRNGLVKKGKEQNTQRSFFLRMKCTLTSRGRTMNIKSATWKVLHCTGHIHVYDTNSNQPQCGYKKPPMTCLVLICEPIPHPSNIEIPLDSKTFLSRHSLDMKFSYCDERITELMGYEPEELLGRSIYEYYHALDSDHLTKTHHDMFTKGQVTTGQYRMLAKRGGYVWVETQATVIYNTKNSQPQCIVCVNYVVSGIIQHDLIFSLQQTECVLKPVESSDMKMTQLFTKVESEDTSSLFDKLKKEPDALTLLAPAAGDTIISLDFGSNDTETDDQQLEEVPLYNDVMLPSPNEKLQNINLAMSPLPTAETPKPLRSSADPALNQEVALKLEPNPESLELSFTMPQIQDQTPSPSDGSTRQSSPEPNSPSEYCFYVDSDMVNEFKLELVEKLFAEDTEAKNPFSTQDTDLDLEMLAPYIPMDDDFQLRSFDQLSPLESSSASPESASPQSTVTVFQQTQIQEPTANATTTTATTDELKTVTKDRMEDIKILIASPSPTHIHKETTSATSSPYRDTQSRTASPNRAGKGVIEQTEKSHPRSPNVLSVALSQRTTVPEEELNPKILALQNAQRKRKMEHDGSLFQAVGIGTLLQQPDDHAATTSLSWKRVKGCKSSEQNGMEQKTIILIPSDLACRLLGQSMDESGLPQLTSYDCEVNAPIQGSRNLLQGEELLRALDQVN
Summary of the method: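 Endogenous-TF cis reporter readout, human HepG2 cells, 24 h incubation; mRNA detected via RT-PCR and capillary electrophoresis fluorescence; DMSO-normalised bidirectional fitting.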

[16] = biological target: Hepatocyte nuclear factor 6 (Homo sapiens) (UniProt Q9UBC0); assay: ATG_HNF6_CIS: Attagene CIS-FACTORIAL HepG2 Assay for human Hepatocyte Nuclear Factor 6 (HNF6) (AID 2282952); conditions: HepG2 Attagene cis-factorial HNF6 reporter transcription; actives raise or lower the signal
Hepatocyte nuclear factor 6 (Homo sapiens), sequence (Q9UBC0 whole entry, looked up, the tested form may be a part): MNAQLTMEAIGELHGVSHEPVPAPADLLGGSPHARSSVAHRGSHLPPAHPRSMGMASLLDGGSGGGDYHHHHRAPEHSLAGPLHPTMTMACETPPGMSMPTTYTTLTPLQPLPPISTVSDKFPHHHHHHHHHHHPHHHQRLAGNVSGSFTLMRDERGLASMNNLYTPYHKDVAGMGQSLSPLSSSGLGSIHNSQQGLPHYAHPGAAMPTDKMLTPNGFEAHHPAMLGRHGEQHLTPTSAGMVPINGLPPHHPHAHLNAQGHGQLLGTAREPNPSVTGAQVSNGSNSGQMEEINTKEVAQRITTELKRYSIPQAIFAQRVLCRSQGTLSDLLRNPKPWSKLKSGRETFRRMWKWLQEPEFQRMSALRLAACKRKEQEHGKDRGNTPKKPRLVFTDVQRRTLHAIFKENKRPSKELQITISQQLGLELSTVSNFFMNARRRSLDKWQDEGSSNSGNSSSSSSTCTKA
Summary of the method: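 Using cis-element reporters in HepG2 liver cells, the assay tracks endogenous factor-driven transcription 24 h post-dosing. Signal comes from 6-FAM-labelled, HpaI-digested RT-PCR fragments, with gain or loss scored against DMSO.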

[17] = biological target: Heat shock factor protein 1 (Homo sapiens) (UniProt Q00613); assay: ATG_HSE_CIS: Attagene CIS-FACTORIAL HepG2 Assay for human Heat Shock Transcription Factor 1 (HSE) (AID 2282953); conditions: HepG2 HSE cis-reporter, Attagene RNA transcription; actives raise or lower the signal
Heat shock factor protein 1 (Homo sapiens), sequence (Q00613 whole entry, looked up): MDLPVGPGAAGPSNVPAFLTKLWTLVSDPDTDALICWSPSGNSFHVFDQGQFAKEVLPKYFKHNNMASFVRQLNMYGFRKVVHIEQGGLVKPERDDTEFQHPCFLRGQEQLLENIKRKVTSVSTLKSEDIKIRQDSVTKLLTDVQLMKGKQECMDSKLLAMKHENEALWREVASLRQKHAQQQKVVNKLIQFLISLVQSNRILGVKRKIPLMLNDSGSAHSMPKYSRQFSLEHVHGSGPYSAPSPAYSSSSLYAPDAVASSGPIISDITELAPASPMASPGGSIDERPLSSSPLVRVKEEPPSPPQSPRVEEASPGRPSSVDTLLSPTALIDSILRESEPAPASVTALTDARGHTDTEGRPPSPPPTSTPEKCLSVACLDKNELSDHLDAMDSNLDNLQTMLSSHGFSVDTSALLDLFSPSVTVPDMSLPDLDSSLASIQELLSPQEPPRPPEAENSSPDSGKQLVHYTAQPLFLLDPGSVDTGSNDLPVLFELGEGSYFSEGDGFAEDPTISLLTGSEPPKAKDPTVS
Summary of the method: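 HepG2 cells transiently transfected with multiple reporter transcription units under cis-regulatory promoter control, measuring endogenous transcription factor activity. After 24 h chemical exposure, reporter mRNA quantified by RT-PCR, fluorescent labelling, HpaI digestion and capillary electrophoresis; bidirectional fit versus DMSO.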

[18] = ATG_MRE_CIS: Attagene CIS-FACTORIAL HepG2 Assay for human Metal Responsive Element (MRE) (AID 2282954); conditions: HepG2 MRE cis-reporter transcription, Attagene multiplex; actives raise or lower the signal
Summary of the method: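 Cells were transfected with cis-promoter reporter transcription units, then dosed for 24 h. RNA was reverse-transcribed, amplified, fluorescently labelled and resolved by capillary electrophoresis, and activity was fitted in both directions relative to DMSO.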

[19] = ATG_PBREM_CIS: Attagene CIS-FACTORIAL HepG2 Assay for human Phenobarbital-responsive Enhancer Module (PBREM) (AID 2282955); conditions: HepG2 PBREM cis-reporter, Attagene multiplexed transcription; actives raise or lower the signal
Summary of the method: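 Readout: reporter mRNA, fluorescent RT-PCR fragments separated by capillary electrophoresis. System: HepG2 transiently transfected with cis-regulated reporter units. Exposure: 24 h. Analysis: bidirectional, DMSO baseline.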

[20] = ATG_ERE_CIS: Attagene CIS-FACTORIAL HepG2 Assay for Estrogen Response Element (ERE) (AID 2282940); conditions: HepG2 ERE cis-reporter, Attagene RNA transcript; actives raise or lower the signal
Summary of the method: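 HepG2 cells transiently transfected with cis-promoter-driven multiplexed reporter transcription units report endogenous TF activity. After 24 h compound exposure, reporter mRNA is quantified by RT-PCR with capillary electrophoresis fluorescence; bidirectional fitting versus DMSO baseline.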

CCC(C)S (configuration not stated)
outcome [1]: inactive | outcome [2]: inactive | outcome [3]: inactive | outcome [4]: inactive | outcome [5]: inactive | outcome [6]: inactive | outcome [7]: inactive | outcome [8]: inactive | outcome [9]: inactive | outcome [10]: inactive | outcome [11]: inactive | outcome [12]: inactive | outcome [13]: inactive | outcome [14]: inactive | outcome [15]: inactive | outcome [16]: inactive | outcome [17]: inactive | outcome [18]: inactive | outcome [19]: inactive

Nc1c(S(=O)(=O)O)cc(Br)c2c1C(=O)c1ccccc1C2=O
outcome [1]: inactive | outcome [2]: inactive | outcome [3]: inactive | outcome [4]: inactive | AC50 [20]: 31.9 µM (active) | outcome [6]: inactive | outcome [7]: inactive | outcome [8]: inactive | outcome [9]: inactive | outcome [12]: inactive | outcome [13]: inactive | outcome [14]: inactive | outcome [15]: inactive | outcome [16]: inactive | outcome [17]: inactive | AC50 [18]: 58 µM (active)

CCC1CCCCC1
outcome [1]: inactive | outcome [2]: inactive | outcome [3]: inactive | outcome [4]: inactive | outcome [5]: inactive | outcome [6]: inactive | outcome [7]: inactive | outcome [8]: inactive | outcome [9]: inactive | outcome [10]: inactive | outcome [11]: inactive | outcome [12]: inactive | outcome [13]: inactive | outcome [14]: inactive | outcome [15]: inactive | outcome [16]: inactive | outcome [17]: inactive | outcome [18]: inactive | outcome [19]: inactive

CC(C)(CO)[C@@H](O)C(=O)NCCC(=O)O
outcome [1]: inactive | outcome [2]: inactive | outcome [3]: inactive | outcome [4]: inactive | outcome [20]: inactive | outcome [5]: inactive | outcome [6]: inactive | outcome [7]: inactive | outcome [8]: inactive | outcome [9]: inactive | outcome [12]: inactive | outcome [13]: inactive | outcome [14]: inactive | outcome [16]: inactive | outcome [17]: inactive | outcome [19]: inactive

CCCCCCC(C)(C)S
outcome [1]: inactive | outcome [2]: inactive | outcome [3]: inactive | outcome [4]: inactive | outcome [5]: inactive | outcome [6]: inactive | outcome [7]: inactive | outcome [8]: inactive | outcome [9]: inactive | outcome [10]: inactive | outcome [11]: inactive | outcome [12]: inactive | outcome [13]: inactive | outcome [14]: inactive | outcome [15]: inactive | outcome [16]: inactive | outcome [17]: inactive | outcome [18]: inactive | outcome [19]: inactive

COc1cc(C(C)C)ccc1C
outcome [1]: inactive | outcome [2]: inactive | outcome [3]: inactive | outcome [4]: inactive | outcome [5]: inactive | outcome [6]: inactive | outcome [7]: inactive | outcome [8]: inactive | outcome [9]: inactive | outcome [10]: inactive | outcome [11]: inactive | outcome [12]: inactive | outcome [13]: inactive | outcome [14]: inactive | outcome [15]: inactive | outcome [16]: inactive | outcome [17]: inactive | outcome [18]: inactive | outcome [19]: inactive

Cc1ncc([N+](=O)[O-])n1CCO
outcome [1]: inactive | outcome [2]: inactive | outcome [3]: inactive | outcome [4]: inactive | outcome [20]: inactive | outcome [5]: inactive | outcome [6]: inactive | outcome [7]: inactive | outcome [8]: inactive | outcome [9]: inactive | outcome [12]: inactive | outcome [13]: inactive | outcome [17]: inactive | outcome [18]: inactive | outcome [19]: inactive

O=C(O)COCC(=O)O
outcome [1]: inactive | outcome [2]: inactive | outcome [3]: inactive | outcome [4]: inactive | outcome [5]: inactive | outcome [6]: inactive | outcome [7]: inactive | outcome [8]: inactive | outcome [9]: inactive | outcome [10]: inactive | outcome [11]: inactive | outcome [12]: inactive | outcome [13]: inactive | outcome [14]: inactive | outcome [15]: inactive | outcome [16]: inactive | outcome [17]: inactive | outcome [18]: inactive | outcome [19]: inactive
